Screen size: about 290,000 compounds; about 260 (0.09%) were called active. The sample as a whole holds a higher share of actives than the screen did. Measured potencies and affinities stand elsewhere. Unmarked numbers belong to inactive results. Rule as the data show it: active = inhibition above about 50%; inactive = the rest.
biological target: Kappa-type opioid receptor (Homo sapiens) (UniProt P41145); test: KOR antagonists, beta-arrestin recruitment, cell-based, luminescence, uHTS (AID 1778); conditions: antagonist mode, stronger effect = higher value; at 10 µM unless noted
Sequence (P41145 whole entry, looked up): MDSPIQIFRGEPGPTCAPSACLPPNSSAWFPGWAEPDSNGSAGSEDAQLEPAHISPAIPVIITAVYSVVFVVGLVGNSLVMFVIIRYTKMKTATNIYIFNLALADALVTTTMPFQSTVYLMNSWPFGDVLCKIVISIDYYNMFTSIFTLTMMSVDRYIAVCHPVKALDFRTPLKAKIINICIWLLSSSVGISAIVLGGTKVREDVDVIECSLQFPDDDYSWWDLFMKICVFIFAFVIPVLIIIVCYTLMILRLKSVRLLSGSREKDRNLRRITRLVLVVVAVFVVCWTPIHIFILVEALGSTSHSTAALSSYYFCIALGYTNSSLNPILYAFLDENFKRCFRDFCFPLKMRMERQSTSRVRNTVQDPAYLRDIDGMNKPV

Point of comparison: CC(=O)O[C@@H]1[C@H]2[C@@H](C[C@@H](C)[C@@H]3C=CC(=O)[C@@]13C)OC(=O)[C@@H]2C, inhibition 23.9%. Against it:
- Cn1c(CNC(=O)c2ccccc2F)nnc1SCC(=O)NCc1ccccc1 — lower, -10.1%
- Fc1ccc(-c2ccnc(=S)[nH]2)cc1 — lower, 2.9%
- C/C(=N/NC(=O)c1ccccn1)c1ccncc1 — lower, -12.4%
- C/C(=N/NC(=O)c1ccccn1)c1ccc(O)cc1 — lower, 12.9%
- Cc1ccc(O)c(CO)n1 — lower, 0.6%
- COc1cccc(-n2nc(C#N)c(Cl)cc2=O)c1 — higher, 32.8%
- CC(C)(C)c1ccc(-n2nc(C(N)=O)c(O)cc2=O)cc1 — lower, -2%
- COc1cc(C=O)ccc1OCCSc1ccc(Cl)cc1 — lower, 16.4%
- CC(CCc1ccccc1)NC(=O)c1ccc(NC(=O)c2ccc(Cl)cc2Cl)cc1 (stereo unspecified) — higher, 26.3%
- C/C=N/NC(=O)CCNC(=O)c1ccccc1 — lower, -40%
- CCCCn1c(-c2cccs2)nc2oc3ccccc3c(=O)c2c1=O — lower, 17.8%
- Cc1cc2nnc(SCC(=O)Nc3cc(S(=O)(=O)N4CCOCC4)ccc3Cl)n2c2ccccc12 — lower, -21.8%
- O=C(NNC(=O)C1CC=CCC1C(=O)O)c1cccs1 (stereo unspecified) — higher, 30.6%
- CC1SCC(NC(=O)c2cccc(Cl)c2)CS1 (stereo unspecified) — lower, -29.1%
- CCN(CC(=O)Nc1ccccc1C(F)(F)F)C(=O)CCc1nc2ccccc2c(=O)[nH]1 — lower, -11.6%
- COc1ccc(-c2c(C)[nH]n3c(=O)c(Cc4ccccc4)c(C)nc23)cc1 — lower, -5.1%
- Oc1[nH]c2ccccc2c1C=Nc1ccc2c(c1)OCCO2 — lower, 0.8%
- O=S(=O)(Nc1ccc(N=Nc2ccc(O)c3ccccc23)cc1)c1ccccc1 — lower, -3.4%
- Nc1ccc(N=Nc2ccccc2)c2cccnc12 — lower, -4.3%
- Oc1ccc(N=Nc2ccc3c(c2)OCCO3)c(O)c1 — higher, 34.9%
- O=S(=O)(O)c1cccc2c(N=Nc3ccc(O)c4ncccc34)cccc12 — lower, -7.2%
- Oc1[nH]c2ccccc2c1C=Nc1ccc2c(c1)OCO2 — lower, -33.1%
- COc1ccccc1NC(=O)c1cc2c(CO)cnc(C)c2oc1=Nc1cccc(C(N)=O)c1 — lower, 21.7%
- CCN(CC)CC#Cc1ccc(C)cc1 — lower, -6.4%
- Cc1nn(-c2ccc(N3CCCCC3)nn2)c(C)c1CCC(=O)Nc1ccc(F)c(F)c1 — lower, -31.5%
- Cc1cc(C)cc(NC(=O)c2ccc3c(c2)CCN3S(C)(=O)=O)c1 — lower, -4.2%
- COc1ccccc1N1CCN(Cc2ccc(O)c3ncccc23)CC1 — lower, -12.2%
- Oc1c(CN2CCCCC2)cc(Br)c2cccnc12 — lower, -1.9%
- COc1ccccc1N1CCN(Cc2cc3c(cc2Br)OCCO3)CC1 — lower, -44.1%
- COc1ccc(N2CCN(C(=O)c3cc4c(=O)n(Cc5ccccc5)ccc4nc3C)CC2)cc1 — lower, -13.1%
- CCCCOc1ccc(C(=O)NNC(=S)NC(=O)CC)cc1 — higher, 26.3%
- CCCOc1ccc(C(=O)NNC(=S)NC(C)=O)cc1 — lower, 19.1%
- CCc1nnc(NC(=O)c2ccc(-c3ccccc3F)o2)s1 — lower, -18.1%
- CC(C)(C)C1CCC(=NNC(=S)Nc2cccnc2)CC1 (stereo unspecified) — lower, 11.2%
- CC1=C/C(=N\NC(=S)NCCc2ccccc2)CC(C)(C)C1 — lower, -16.1%
- O=C(Nc1ccc(NC(=O)c2ccccc2Cl)nc1)c1ccco1 — lower, -2%
- C=C1C(=O)O[C@@H]2C[C@@H](C)[C@@H]3C=CC(=O)[C@@]3(C)[C@@H](OC(C)=O)[C@H]12 — higher, 26.1%
- CN(C)CCCNC(=S)NCCNc1nc2cc3c(cc2cc1C#N)OCO3 — lower, 0.9%
- O=C(Nc1ccc(CN2CCS(=O)(=O)CC2)cc1)c1ccccc1 — lower, 0.1%
- CCC(=O)OCCNc1cc(SCCC(=O)OC)c2nonc2c1[N+](=O)[O-] — lower, 5.5%
- CCCSc1cc(NCCOC(=O)CCC)c([N+](=O)[O-])c2nonc12 — lower, -2.8%
- Cn1ccnc1Sc1cc(NCCCO)c([N+](=O)[O-])c2nonc12 — higher, 41.5%
- CCCC(=O)OCCNc1cc(SCCC(=O)OC)c2nonc2c1[N+](=O)[O-] — lower, -12.2%
- Cc1csc(SCC(=O)NC(=O)C2CCCCC2)n1 — lower, -17.4%
- Nc1cc(=O)[nH]c(SCC(=O)Nc2cc([N+](=O)[O-])ccc2Cl)n1 — lower, 15.1%
- O=C(CNC(=O)c1ccco1)OCC(=O)c1ccc(Br)cc1 — lower, -35%
- Cc1ccc(Nc2nc3c(c(=O)[nH]2)CCCC3)cc1 — lower, -0.9%
- Cc1nc(Nc2nc3ccccc3o2)nc2c1CCC2 — lower, 21.7%
- Cc1nn(C)cc1S(=O)(=O)Nc1ccc(F)c(F)c1 — lower, 9%
- COc1ccc(C)cc1NC(=O)CN(c1ccc(F)cc1)S(C)(=O)=O — lower, -4.9%
- Cc1cccnc1Nc1nc(-c2ccc(O)cc2)cs1 — lower, 17.8%
- COc1cccc2sc(Nc3nc(-c4cc5ccccc5oc4=O)cs3)nc12 — lower, -2.1%
- COc1cccc2sc(Nc3nc(-c4ccncc4)cs3)nc12 — lower, -21.7%
- Cc1cccnc1Nc1nc(-c2ccccc2)cs1 — lower, 1.5%
- CN(CC(=O)NCCc1ccccc1)S(=O)(=O)c1cccc2nsnc12 — lower, -1.3%
- O=C(c1cc(F)ccc1F)C1CCCN(C(=O)CCCN2CCCCC2=O)C1 (stereo unspecified) — lower, 20.7%
- COc1ccc(N2CCN(C(=O)C(=O)c3c(C)n(C)c4ccccc34)CC2)cc1 — lower, -32.2%
- COc1ccc(N2CCN(CCCNC(=O)Cn3c(=O)c4cccn4c4ccccc43)CC2)cc1 — higher, 47.8%
- COc1ccc(N2CCN(CCCNC(=O)C(=O)c3c(C)[nH]c4ccccc34)CC2)cc1 — lower, 15.4%
- O=C(Cn1c(=O)c2cccn2c2cccnc21)NCCCN1CCN(c2ccc(F)cc2)CC1 — lower, -19.4%
- CN(C(=O)COC(=O)c1cc2c(s1)CCCCC2)C1CCS(=O)(=O)C1 (stereo unspecified) — higher, 31.3%
- COc1ccc(C2(NC(C)=O)CCN(C(=O)c3cccs3)CC2)cc1 — lower, -9.8%
- O=C(Cn1cnc2c(cnn2-c2ccccc2)c1=O)N1CCCc2ccccc21 — lower, -16.3%
- CCOC(=O)N1CCN(S(=O)(=O)c2ccc(C(=O)N(CCCN(C)C)c3nc4ccc(Cl)cc4s3)cc2)CC1 — lower, -7.9%
- COc1ccc(C[C@H]2CN3C(=NC[C@@H]3Cc3ccc(O)cc3)N2C[C@H](C)NC(=O)c2ccc(C)c(Br)c2)cc1 — lower, 15.3%
- COc1ccc(C[C@@H]2CN3C(=NC[C@@H]3C)N2C[C@H](C)NC(=O)c2ccc(C)c(Br)c2)cc1 — higher, 40%
- Cc1ccc(C(=O)N[C@@H](C)CN2C3=NC[C@H](C)N3C[C@H]2Cc2ccc(O)cc2)cc1Br — higher, 45.3%
- Cc1ccc(C(=O)N[C@@H](C)CN2C3=NC[C@H](C(C)C)N3C[C@H]2Cc2ccc(O)cc2)cc1Br — lower, 19.2%
- NS(=O)(=O)c1ccc(CCNC(=O)CSc2nc3ccsc3c(=O)n2CCCCC(=O)O)cc1 — lower, 3%
- Cc1[nH][nH]c(=O)c1C(c1c(C)[nH][nH]c1=O)c1cn(Cc2ccc(Cl)c(Cl)c2)c2ccccc12 — lower, -8.7%
- Cc1[nH][nH]c(=O)c1C(c1c(C)[nH][nH]c1=O)c1cn(Cc2ccccc2Cl)c2ccccc12 — lower, -4%
- Cc1ccc(NC(=O)C23CCC(C)(C(=O)[C@H]2Br)C3(C)C)cc1 (stereo partly specified) — lower, -3.6%

C/C(=N\NC(=O)c1ccc(F)cc1)c1ccccn1 was tested, and the inhibition was 86.6% (active).
With Cc1nc2c(-c3ccc(Cl)cc3)c(C)[nH]n2c(=O)c1Cc1ccccc1 the inhibition was 51% (active).
For Oc1ccc(N=Nc2ccc3c(c2)OCO3)c2ccccc12, the inhibition was 85.1% (active).
In the case of Oc1ccc(N=Nc2ccc3c(c2)OCCO3)c2cccnc12, the inhibition was 68.5% (active).
COc1ccccc1N1CCN(Cc2cc(Br)c(O)c3ncccc23)CC1 was tested, and the inhibition was 63.3% (active).
For Oc1c(CN2CCN(c3ccccc3)CC2)cc(Br)c2cccnc12, the inhibition was 64% (active).
In the case of Cc1[nH][nH]c(=O)c1C(c1c(C)[nH][nH]c1=O)c1cn(Cc2ccc(F)cc2)c2ccccc12, the inhibition was 53.6% (active).

Point of comparison: COc1ccc(CC(=O)Nc2ccc(C(C)=O)cc2)cc1, inhibition -81.9% [at 20 µM]. Against it:
- Cc1ccc2ccc3ccc(C)nc3c2n1 — higher, -8.8% [at 20 µM]
- Nc1n[nH]c2cc(=O)n(-c3ccc(Cl)cc3)nc12 — higher, -68.5% [at 20 µM]
- COc1ccc(-n2nc3c(N)n[nH]c3cc2=O)cc1 — higher, -30.3% [at 20 µM]
- Cc1nc2c(-c3ccccc3)c(C)[nH]n2c(=O)c1Cc1ccccc1 — higher, -10.5% [at 20 µM]
- CCC(C(=O)OC)n1cnc2c(nnn2-c2ccccc2)c1=O (stereo unspecified) — higher, -16.1% [at 20 µM]
- O=[N+]([O-])c1cc(CN2CCN(c3ccccc3)CC2)c(O)c2ncccc12 — higher, 12% [at 20 µM]
- CCc1nc(N2CCN(C(C)=O)CC2)c2c3c(sc2n1)CC(C(C)(C)C)CC3 (stereo unspecified) — higher, -42.9% [at 20 µM]
- O=C(CC1C(=O)NCCN1Cc1ccccc1C(F)(F)F)NCCc1ccccn1 (stereo unspecified) — higher, -9.9% [at 20 µM]
- O=C(C1CC1)N1N=C(c2ccc(F)cc2)CC1(O)C(F)(F)F (stereo unspecified) — higher, 26.6% [at 20 µM]
- N#CCC(=O)NNC(=S)NC(=O)C(c1ccccc1)c1ccccc1 — higher, -32.2% [at 20 µM]
